Experimental data published in the GenesisPotency data set.
Among all 290,000 compounds or so, about 3,000 (1%) were called active. Cut-off read from the data, not from the text of the source: active = inhibition mostly above about 36% (no sharp cut-off); inactive = mostly below about 34%. This excerpt belongs to a sample that is enriched for actives.

The molecules below were run against T1, Nucleotide-binding oligomerization domain-containing protein 1, Homo sapiens (UniProt Q9Y239) (assay: NOD1 signaling inhibitors, primary screen, cell-based, luminescence, uHTS (AID 1578)).
T1 sequence (whole entry): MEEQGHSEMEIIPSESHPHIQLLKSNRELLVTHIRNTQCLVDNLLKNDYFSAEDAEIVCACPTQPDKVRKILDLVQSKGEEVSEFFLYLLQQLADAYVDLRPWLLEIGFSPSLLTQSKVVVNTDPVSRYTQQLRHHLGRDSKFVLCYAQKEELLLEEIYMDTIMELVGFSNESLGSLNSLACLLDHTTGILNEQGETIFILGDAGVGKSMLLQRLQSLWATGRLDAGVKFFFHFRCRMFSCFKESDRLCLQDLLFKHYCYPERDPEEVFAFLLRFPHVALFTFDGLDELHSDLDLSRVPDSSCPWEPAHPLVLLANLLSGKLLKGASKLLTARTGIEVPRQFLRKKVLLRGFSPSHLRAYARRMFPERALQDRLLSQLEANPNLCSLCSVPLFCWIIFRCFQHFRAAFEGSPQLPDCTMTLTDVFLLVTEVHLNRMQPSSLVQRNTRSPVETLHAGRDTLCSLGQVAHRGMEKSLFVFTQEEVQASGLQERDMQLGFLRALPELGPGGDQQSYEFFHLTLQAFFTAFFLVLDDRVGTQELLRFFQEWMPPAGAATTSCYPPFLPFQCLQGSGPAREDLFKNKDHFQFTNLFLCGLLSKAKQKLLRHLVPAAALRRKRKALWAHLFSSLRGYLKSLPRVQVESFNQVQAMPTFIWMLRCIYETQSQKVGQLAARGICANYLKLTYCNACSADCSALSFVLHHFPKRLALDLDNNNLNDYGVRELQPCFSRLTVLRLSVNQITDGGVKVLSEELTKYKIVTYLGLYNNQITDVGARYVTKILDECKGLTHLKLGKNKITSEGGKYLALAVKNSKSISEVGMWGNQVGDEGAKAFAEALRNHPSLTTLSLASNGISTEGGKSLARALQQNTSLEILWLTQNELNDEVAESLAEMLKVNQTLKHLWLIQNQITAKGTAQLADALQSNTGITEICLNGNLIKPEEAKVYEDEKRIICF
O=[N+]([O-])c1ccc(/C=N/N=C/c2ccc([N+](=O)[O-])o2)o1 was tested, and the outcome was “active”. Cc1scc(C(=O)N/N=C/c2ccc([N+](=O)[O-])o2)c1C was tested, and the outcome was “active”. O=C(N/N=C/c1ccc([N+](=O)[O-])o1)c1ccc2c(c1)OCO2 was tested, and the outcome was “active”. In the case of O=C(N/N=C/c1ccc([N+](=O)[O-])o1)c1ccccc1-n1cccc1, the outcome was “active”. For O=C(N/N=C/c1ccc([N+](=O)[O-])o1)c1ccccc1NS(=O)(=O)c1cccs1, the outcome was “active”. Cc1nn(-c2cc(C(F)(F)F)ccc2Cl)c2nc(C(Cl)(Cl)Cl)[nH]c(=O)c12 was tested, and the outcome was “active”. With Cc1nn(-c2cccc(Cl)c2)c2nc(C(F)(F)F)[nH]c(=O)c12 the outcome was “active”. With COc1cccc(N2CCN(c3ncnc4c3cnn4-c3ccc(C)cc3C)CC2)c1 the outcome was “active”. With COc1ccc(-c2n(CC(=O)OC3CC(C)CCC3C(C)C)c3ccccc3[n+]2C)cc1.[Cl-] (configuration not stated) the outcome was “active”. Cc1csc(SCC(=O)Nc2cccc3nsnc23)n1 was tested, and the outcome was “active”. In the case of Cc1noc(C)c1CSc1nc2ccccc2nc1NS(=O)(=O)c1ccc(Cl)cc1, the outcome was “active”. For Cc1[nH]nc2ncc(C(=O)c3ccccc3O)cc12, the outcome was “active”. For Clc1ccc(CSc2nnc(-c3ccncc3)o2)cc1, the outcome was “active”. In the case of Fc1ccc(CSc2nnc(-c3ccncc3)o2)cc1, the outcome was “active”. In the case of O=c1cc(-c2ccccc2Cl)oc2c([N+](=O)[O-])c(O)cc(O)c12, the outcome was “active”. With O=C(CSc1nc2nc(-c3cccs3)cc(C(F)(F)F)c2c(=O)[nH]1)Nc1c(F)c(F)c(F)c(F)c1F the outcome was “active”. CCOc1ccccc1NC(=O)CSc1nc2nc(-c3cccs3)cc(C(F)(F)F)c2c(=O)[nH]1 was tested, and the outcome was “active”. With O=C(CSc1nc2nc(-c3cccs3)cc(C(F)(F)F)c2c(=O)[nH]1)Nc1ccc(F)c(F)c1 the outcome was “active”. For Cc1ccc(C)c(NC(=O)CSc2nc3nc(-c4cccs4)cc(C(F)(F)F)c3c(=O)[nH]2)c1, the outcome was “active”. With COc1ccc(-c2c(C(F)(F)F)[nH]n3c(=O)cc(-c4ccccc4)nc23)cc1 the outcome was “active”. With O=c1cc(-c2ccccc2)nc2c(-c3ccccc3)c(C(F)(F)F)[nH]n12 the outcome was “active”. In the case of CC(C)CC(=O)/C=C/n1c(=S)oc2ccccc21, the outcome was “active”. With CC(=O)/C=C/n1c(=S)oc2ccccc21 the outcome was “active”. With CCOC(=O)N1CCN(C(=O)C2CCCN(Cc3nc(-c4ccc(Cl)cc4)oc3C)C2)CC1 (configuration not stated) the outcome was “active”. With CC(=O)c1c(C)[nH]c(C(=O)OCC(=O)Nc2sc3c(c2C#N)CCCC3)c1C the outcome was “active”. COc1ccccc1Nc1nc(-c2sc(NC(=O)c3ccco3)nc2C)cs1 was tested, and the outcome was “active”. With Br.CC(=O)Nc1nc(C)c(-c2csc(Nc3ccc(O)cc3)n2)s1 the outcome was “active”. For CC[C@H]1CN2CCc3cc(OC)c(OC)cc3[C@@H]2C[C@@H]1C[C@H]1NCCc2cc(OC)c(OC)cc21.Cl, the outcome was “active”. For O=C(NC(=S)N1CCN(c2ccc(Cl)cc2[N+](=O)[O-])CC1)c1cccs1, the outcome was “active”. In the case of O=C(NC(=S)N1CCN(c2ccc(C(F)(F)F)cc2[N+](=O)[O-])CC1)c1cccs1, the outcome was “active”. For O=C(c1ccc2c(c1)CCN2S(=O)(=O)c1ccccc1)N1CCN(c2ccc(F)cc2)CC1, the outcome was “active”. With COc1ccc(C2CC(c3cccs3)=NN2C(=O)CCl)cc1OC (configuration not stated) the outcome was “active”. COc1cc(C2CC(c3cccs3)=NN2C(=O)CCl)ccc1OC(F)F (configuration not stated) was tested, and the outcome was “active”. O=C(COc1ccc(C(=O)c2ccccc2)cc1)Nc1cccnc1 was tested, and the outcome was “active”. For Cc1ccc(-n2ncc(Br)c(Br)c2=O)cc1, the outcome was “active”. With COc1cc(OC)nc(-n2ncc(Br)c(Br)c2=O)n1 the outcome was “active”. For Cc1cccc(/C=C(\c2nc3ccccc3[nH]2)S(=O)(=O)c2ccccc2)c1, the outcome was “active”. O=S(=O)(/C(=C/c1ccc(C(F)(F)F)cc1)c1nc2ccccc2[nH]1)c1ccccc1 was tested, and the outcome was “active”. In the case of CC(C)c1ccc(/C=C(\c2nc3ccccc3[nH]2)S(=O)(=O)c2ccccc2)cc1, the outcome was “active”. For N=C1SC(c2ccccc2)C(=O)N1c1ncc(Cc2ccccc2Cl)s1 (configuration not stated), the outcome was “active”. Cc1ccc(Cc2cnc(N3C(=N)SC(c4ccccc4)C3=O)s2)cc1 (configuration not stated) was tested, and the outcome was “active”. N=C1SC(c2ccccc2)C(=O)N1c1ncc(Cc2ccccc2)s1 (configuration not stated) was tested, and the outcome was “active”. For CCOc1ccc2nc(SCc3ccc(CC(=O)O)cc3)c(C#N)cc2c1, the outcome was “active”. With Cc1nc2ccc(NS(=O)(=O)c3ccc4c(c3)OCCO4)cc2s1 the outcome was “active”. With Cc1nc2ccc(NS(=O)(=O)c3c(C)c(C)cc(C)c3C)cc2s1 the outcome was “active”. For CSc1nc2ccc(NS(=O)(=O)c3ccc4c(c3)OCCO4)cc2s1, the outcome was “active”. In the case of O=C(CCl)Nc1cc(SCC(O)CO)cc([N+](=O)[O-])c1 (configuration not stated), the outcome was “active”. COc1ccc(NS(=O)(=O)c2cccc(NC(=O)c3ccc(Cl)nc3)c2)cc1 was tested, and the outcome was “active”. With COCCn1c(=S)[nH]c2cc(C(=O)N3CCCC(C)C3)ccc2c1=O (configuration not stated) the outcome was “active”. For COc1ccc(C(=O)Nc2ccccc2C(=O)N/N=C/c2ccccn2)cc1OC, the outcome was “active”. For O=C(Nc1nc(-c2ccccc2)cs1)c1ccc2c(=O)n3c(nc2c1)CCCCC3, the outcome was “active”. O=C(Nc1nnc(-c2cccs2)o1)c1cccc(Oc2ccccc2)c1 was tested, and the outcome was “active”. For CCOc1cc(C)c(Cl)cc1S(=O)(=O)n1nnc2ccccc21, the outcome was “active”. With Cc1ccccc1-c1cc(C(=O)Nc2sc(C(=O)OC(C)C)c(C)c2C#N)c2ccccc2n1 the outcome was “active”. COc1ccc(CCNc2ncnc3cc(OC)c(OC)cc23)cc1OC was tested, and the outcome was “active”. In the case of O=c1c(C(c2ccccc2)c2c(O)sc3ccccc3c2=O)c(O)sc2ccccc12, the outcome was “active”. For N#CC1=C(N)N2C(=C(C#N)C1c1ccc(Br)cc1)Nc1ccccc12 (configuration not stated), the outcome was “active”. O=c1c2c(nc3c(-c4cccc(Br)c4)c[nH]n13)CCCC2 was tested, and the outcome was “active”. With COc1cc(C)c(Br)cc1S(=O)(=O)NCc1ccncc1 the outcome was “active”. For CC1CCc2nc(N)c(C#N)c(-c3cccnc3)c2C1 (configuration not stated), the outcome was “active”. O=C(Cn1ncc(Cl)c(Cl)c1=O)c1ccc(Cl)cc1 was tested, and the outcome was “active”. O=C(Nc1ccc(Cl)c(Cl)c1)Nc1ccc(Br)cc1F was tested, and the outcome was “active”. In the case of COc1ccc(CCNc2ncnc3c2oc2ccccc23)cc1OC.Cl, the outcome was “active”. With CC1Cc2ccccc2N1C(=S)NC(=O)c1cccc(Br)c1 (configuration not stated) the outcome was “active”. For O=c1c2c(nc3c(-c4ccc(Cl)cc4)c[nH]n13)CCC2, the outcome was “active”. With COc1ccc2sc3c(=O)[nH]c4ccccc4c3c2c1 the outcome was “active”. For CCCCCCc1cc2cc(S(=O)(=O)c3ccc(Cl)cc3)c(=O)oc2cc1O, the outcome was “active”. COc1ccccc1CN(Cc1nc2ccccc2c(=O)[nH]1)S(=O)(=O)c1ccc2ccccc2c1 was tested, and the outcome was “active”. With CC1=CC(C)(C)Nc2ccc(OC(=O)CN3C(=O)C4CCCCC4C3=O)cc21 (configuration not stated) the outcome was “active”. With CCOC(=O)c1sc(NC(=O)CSc2n[nH]c(-c3ccccc3)n2)c(C#N)c1C the outcome was “active”. S=C(NCCc1ccccc1)Nc1cccc2cnccc12 was tested, and the outcome was “active”. Cc1c(CCC(=O)O)c(=O)oc2cc(OCc3ccccc3Br)ccc12 was tested, and the outcome was “active”. COc1ccc(NC(=O)/C(Cl)=C(/Cl)S(=O)Cc2ccccc2Cl)cn1 (configuration not stated) was tested, and the outcome was “active”. CC(Oc1ccc(Br)cc1)C(=O)Nc1nc(-c2ccccn2)cs1 (configuration not stated) was tested, and the outcome was “active”. For OCCCNc1ncnc2scc(-c3ccc(Cl)cc3)c12, the outcome was “active”. With COCCn1c(C)cc(C(=O)COc2ccc(C)nc2[N+](=O)[O-])c1C the outcome was “active”. Cc1c([N+](=O)[O-])c2ccc(O)cc2n1-c1ccccc1 was tested, and the outcome was “active”. In the case of O=C(/C(=C/c1ccc(Cl)cc1)c1nc2ccccc2[nH]1)c1ccccc1, the outcome was “active”. In the case of O=C(COc1ccc2c(-c3ccccc3)cc(=O)oc2c1)Nc1ccc(CCO)cc1, the outcome was “active”. For C=C(C)C(=O)O[C@H]1C/C(C)=C\C(=O)/C=C(\C)[C@H](O)[C@@H]2OC(=O)C(=C)[C@@H]21, the outcome was “active”. For C/C(=N\Nc1nc2ccccc2[nH]1)c1ccccn1, the outcome was “active”. With N#Cc1c(NC(=O)CSc2ncn[nH]2)sc2c1CCCCC2 the outcome was “active”. Cc1nc(N2CCC(C(N)=O)CC2)c2c(-c3cccs3)csc2n1 was tested, and the outcome was “active”. In the case of CCCC(Oc1ccc(Br)cc1)c1nc2c3cc(OC)c(OC)cc3nc(=S)n2[nH]1 (configuration not stated), the outcome was “active”. For O=C(Nc1nc(-c2ccccn2)cs1)c1cc(Cl)ccc1[N+](=O)[O-], the outcome was “active”. With Cc1ccc(NC(=O)CSc2nn(-c3ccccc3)c(=S)s2)cc1S(=O)(=O)N(C)C the outcome was “active”. With CCc1nnc(NC(=O)c2nc(S(=O)(=O)Cc3ccc(C)cc3)ncc2Cl)s1 the outcome was “active”. With O=C(CSc1n[nH]c(-c2ccccn2)n1)Nc1ccc(Cl)cc1 the outcome was “active”. For COc1ccc(-c2cc3nc(C)n(N)c(=O)c3s2)cc1, the outcome was “active”. For CNC(=O)c1nnsc1S(=O)(=O)c1ccc(Cl)cc1, the outcome was “active”. With CC(=O)c1cccc(NC(=O)/C=C/c2ccc([N+](=O)[O-])s2)c1 the outcome was “active”. O=C(Nc1nnc(SCc2ccc(F)cc2)s1)c1ccccn1 was tested, and the outcome was “active”. With COc1ccc2[nH]c(=O)c3c(c2c1)OC(C)(C)C=C3 the outcome was “active”. CCCCCn1c(SCCc2ccccc2)nc2c1c(=O)[nH]c(=O)n2C was tested, and the outcome was “active”. In the case of CN(C)S(=O)(=O)N1CCC(Oc2cccc(C(=O)NC3CCCCCC3)c2)CC1, the outcome was “active”. For O=C(Nc1ccccc1C(=O)O)c1cc(S(=O)(=O)N2CCCCC2)c(Cl)cc1Cl, the outcome was “active”. With CCOc1ccc2c(c1)C(=NNC(=O)c1ccncc1)c1cc(OCC)ccc1-2 the outcome was “active”. In the case of Cc1ccc(C(C)C)c(OCc2ccc(C(=O)N/N=C/c3ccc(C(=O)O)cc3)cc2)c1, the outcome was “active”. In the case of Cn1nccc1C(=O)NC1CCCc2c1cnn2-c1ccc(C(C)(C)C)cc1 (configuration not stated), the outcome was “active”. CCCN(CC(=O)Nc1ccccc1C)C(=O)CCl was tested, and the outcome was “active”. N#C/C(=C(/O)COC(=O)COc1cccc(Br)c1)c1nc2ccccc2[nH]1 was tested, and the outcome was “active”. In the case of O=[N+]([O-])c1cccc(S(=O)(=O)Nc2nc3ccccc3nc2Nc2cccc(S(=O)(=O)N3CCCCC3)c2)c1, the outcome was “active”.
